Rows were chosen to be rich in hits. Some 2.2% of all compounds tested hit in one or more screens of this group.
FUS suppressor = suppressors of FUS proteinopathy in yeast | S. cerevisiae FUS-expressing, growth rescue, OD600, 24 h | Potency, µM (highest dose often 76.6 µM), usual class: activators | actives 0.24% (n = 390,000);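 also: plate controls were DMSO vehicle for no effect and reference control for full effect; nearly all actives have a fitted effect of over 55% in size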
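Cultures pregrown in 2.5% raffinose medium are shifted to minimal medium containing 2% galactose to express toxic FUS. Compounds are tested at several concentrations. After 24hr at 30C, growth is quantified at 600 nm absorbance.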
Mito fusion act = mitochondrial division inhibition or fusion activation; S. cerevisiae fusion-defective mutant growth rescue, CellTiterGlo 48 h; AID 485298; actives 0.23% (n = 320,000); Potency, µM (highest dose often 46.1 µM), inactives show at the top dose growth rescue (activation), actives largely listed as activators; also: % of control where 0% means no effect; nearly all actives have a fitted effect of over 45% in size
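Growth-rescue viability read-out: after 48 h at the non-permissive 37C in glycerol/ethanol YPEG, yeast mitochondrial fusion mutants are measured by CellTiterGlo luminescence; compounds (23 nl pinned per well) restoring growth score as division inhibitors or fusion activators.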
aSyn yeast inh = alpha-synuclein toxicity inhibition in yeast. actives 0.14% (n = 370,000). Potency, µM (top dose mostly 46.1 µM), for the others: at the highest dose growth rescue (activation), usual class: activators. Yeast expressing alpha-synuclein, growth rescue, BacTiter-Glo, 24 h; also: % of control where 0% means no effect; nearly all actives have a fitted effect of over 65% in size
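Screening used galactose-induced yeast with toxic alpha-synuclein levels, exposed to compound for 24 hr at 30 deg C. Cell growth, read with BacTiter-Glo luminescence, gave the measured signal.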
Abeta rescue = restores growth of yeast expressing A-beta42 peptide. actives 0.063% (n = 410,000). Potency, µM (series often up to 46.1 µM), usual class: activators. AID 1347071. yeast expressing A-beta42, growth rescue, OD600, 48 h; response scale: 0% DMSO, 100% iron-clioquinol control; also: nearly all actives have a fitted effect of over 55% in size
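Yeast A-beta toxicity model in growth medium with pinned compounds, 48 h at 30 C; growth read as absorbance at 600 nm. Normalized to FeCl3/clioquinol equimolar mix (positive) and DMSO (negative).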
TDP43 rescue = inhibitors of TDP-43 toxicity in yeast; TDP-43 expressing yeast growth rescue, BacTiter-Glo, 24 h; Potency, µM (top dose mostly 46.1 µM), without a hit: at the highest dose growth rescue (activation), most hits filed as activators; actives 1.8% (n = 410,000); AID 652104; also: % of control where 0% means no effect; nearly all actives have a fitted effect of over 50% in size
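Yeast expressing TDP-43 (pregrown in raffinose, seeded at OD600=0.02 in galactose medium) exposed to compounds 24 hr at 30 deg C. Growth read by BacTiter-Glo luminescence; rescue of toxicity appears as increased signal.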
* marks the source's active call; other numbers are inactive results; i = inactive; ? = inconclusive; nt = not tested or not shown; [ ] = another dose, or the depositor's remark. Calls follow the shape of the dose curve; as a rule, active = well fitted curve in the direction sought with a large enough effect; inconclusive = small, poorly fitted or top-dose-only effect, or another doubt; inactive = no such curve, though single readings can be large; an effect the other way counts as inactive or inconclusive. Potency is read from the fitted curve at half-maximal effect.

SMILES	FUS suppressor	Mito fusion act	aSyn yeast inh	Abeta rescue	TDP43 rescue
CC(C)N1C2OC(C3OC4C(O3)N(C(C)C)S(=O)(=O)N4C(C)C)OC2N(C(C)C)S1(=O)=O (configuration not stated)	i	-23%	7.1µM*	i	?
CCOC(=O)C(C(=O)OCC)C(Nc1cccc(Br)c1)c1ccccc1 (configuration not stated)	i	0%	1%	i	13µM*
Cc1ccc(Cc2c[nH]c(=S)s2)cc1	i	0%	1%	i	11µM*
COc1ccc(-c2nc3c4ccccc4n(CC(=O)Nc4ccc(C(C)C)cc4)c(=O)n3n2)cc1	i	nt	nt	i	23%
COc1ccc(C2N(c3ccc(Cl)cc3)N=C(C(C)=O)N(C)N2C(C)=O)cc1 (configuration not stated)	i	-6%	2%	i	22µM*
Cc1ccc(CN2CCC(CNC(=O)Nc3cccc(C)c3C)C2)cc1 (configuration not stated)	i	nt	nt	i	-7%
COC(=O)CCCn1c(C)cc(C(=O)CCl)c1C	i	20%	-35%	i	20µM*
O=C(O)CCCCCCCCc1cn(CCc2c[nH]c3ccccc23)nn1	i	-13%	-10%	i	13µM*
CC(=O)Nc1cccc(C(=O)/C=C/c2ccc(Br)cc2)c1	i	14µM*	-5%	i	?
Cc1cccc(NC(c2ccc(O)cc2)c2ccc3ccc(C)nc3c2O)n1 (configuration not stated)	16µM*	-2%	-4%	i	-22%
CC(=O)c1ccc(NC(=O)c2cnn3c2NC(=C2CC2)C=C3C(F)F)cc1	nt	nt	0%	nt	nt
CCOC(=O)N1CCN(C(=O)C[C@H]2C[C@@]3(C(=O)OC)C(=C[C@H](C(C)C)O[C@@H]3C3CC3)N(CCC3=CCCCC3)C2=O)CC1	13µM*	nt	nt	nt	nt
COC(=O)[C@]12C[C@H](CC(=O)NCc3ccc(OC)c(OC)c3)C(=O)N(Cc3ccc(Cl)cc3Cl)C1=C[C@H](C(C)C)O[C@@H]2C1CC1	28µM*	nt	nt	nt	nt
Cc1csc(NC(=O)CSCC(=O)Nc2ccccc2)n1	i	-3%	5%	i	-19%
CCCCCCCCCc1conc1C(=O)CP(=O)(OC)OC	i	nt	-4%	i	35µM*
COc1ccc(CC(=O)Nc2ccc3nc(Nc4cccc(Cl)c4)cc(C)c3c2)cc1	?	nt	nt	i	?
CC(C)(C)c1cc(NC(=O)COC(=O)c2ccccc2O)n(-c2ccccc2)n1	i	nt	5%	i	29%
C=CCn1c(C)cc(C(=O)CSc2nnc(Cc3ccccc3)o2)c1C	i	-20%	2%	?	2.5µM*
COc1cccc(NC(C)C(=O)Nc2cc([N+](=O)[O-])ccc2Cl)c1 (configuration not stated)	i	14%	10%	i	11µM*
Nc1nc(N)c2c(Oc3ccc(F)cc3)cccc2n1	nt	nt	8%	nt	nt
Cc1cc(NC(=O)COn2nnc3ccc(Cl)cc32)no1	i	0%	2%	i[9.22 µM]	16%
Cc1ccc(CN(C(=O)COc2ccc([N+](=O)[O-])cc2)c2ccccn2)cc1	i	nt	nt	i	0%
COc1ccc(OCCCC(=O)Nc2cccc([N+](=O)[O-])c2)cc1	nt	2%	7%	i	23%
O=C(/C=C/c1ccc(Cl)cc1Cl)N1CCN(c2ccccc2[N+](=O)[O-])CC1	i	?	?	i	13µM*
CCOC(=O)N1CCN(C(=O)c2ccc(Cn3c(=S)[nH]c4ccc(Br)cc4c3=O)cc2)CC1	i	-4%	-3%	i	-28%
COc1ccc(-c2nc3c4ccccc4ccn3c2Cc2cccc(Cl)c2)cc1OC	i	nt	17%	i	14µM*
COc1ccc(N=c2nc(-c3ccccc3)n(-c3ccc(C)cc3)s2)cc1	nt	nt	-26%	nt	nt
COc1cccc2c(=O)c3c(cnn3C)n(C)c12	i	-2%	25µM*	?	?
Cc1ccc(C2Nc3cccc4cccc(c34)N2)s1	nt	6%	-10%	i	10µM*
C=CCN1[C@H](CO)[C@H](c2ccc(Br)cc2)[C@@H]1C#N	i	nt	nt	nt	nt

Source: PubChem
